Inconclusive results are not listed. The source made the active and inactive calls. The call rests on the fitted dose curve; in most records, active means well fitted inhibition curve with a large enough effect in the repeat runs; inconclusive means weak or mixed curves, or effect the other way; inactive means no such curve, though single readings can be large or run the other way. Where a SMILES comes first, the peptide text is derived from it. [ ]: non-standard residue; d: D form. pGlu = O=C1CC[C@@H](C(=O)O)N1
These compounds were tested against Nuclear receptor ROR-gamma (Homo sapiens) (UniProt P51449) (assay: qHTS assay to identify small molecule antagonists of the retinoid-related orphan receptor gamma (ROR-gamma) signaling pathway (AID 1159521; further: nearly all actives have a fitted effect of over 50% in size;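 on activity change, negative = inhibition: CHO cells with doxycycline inducible ROR-gamma driving an RORE luciferase reporter; top concentration of the series differs between compounds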)). Conditions: Tet-on RORgamma CHO cells, RORE-luciferase, 16 h; series mostly up to 92.4 µM; activity change, negative = inhibition: at the top concentration.
Summary of the method: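 CHO Tet-on RORγ, RORE-luc reporter. Cpd 2 h pre-incubation, then dox hyclate 1 uM final, 16 h, 37 C/5% CO2. ONE-Glo luminescence; decrease = antagonist.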
On the % scale 0 is the no-effect control and ±100 the full control effect; potency means the concentration at half of the fitted maximal effect.

| SMILES | activity change, negative = inhibition | Potency |
| --- | --- | --- |
| O=C(O)CNC(=O)c1ccccc1 | 52% [at 42.5 µM] (inactive) |  |
| CC(C)CC(C)(N)C#N (stereo not drawn) | 26.5% (inactive) |  |
| CCOC(=O)c1cnc2c(cnn2CC)c1NN=C(C)C | -8.43% [at 42.5 µM] (inactive) |  |
| COc1ccccc1OCC1CNC(=O)O1 (stereo not drawn) | -0.482% [at 42.5 µM] (inactive) |  |
| CO/N=C(\C(=O)N[C@@H]1C(=O)N2C(C(=O)O)=C(CSc3nc(=O)c(O)nn3C)CS[C@H]12)c1csc(N)n1 | 19.9% [at 42.5 µM] (inactive) |  |
| O=C1CCCCCCCCCCCCCCO1 | 5.16% (inactive) |  |
| CCCc1nn(C)c2c(=O)[nH]c(-c3cc(S(=O)(=O)N4CCN(C)CC4)ccc3OCC)nc12 | -12.3% [at 42.5 µM] (inactive) |  |
| CCCCOC(=O)CCC(C)=O | -2.5% (inactive) |  |
| O=CN(CCO)CCO | 20% (inactive) |  |
| C[N+](C)(CCOc1ccccc1)Cc1cccs1 | -16.3% [at 42.5 µM] (inactive) |  |
| CC1=NN(c2cccc(S(=O)(=O)O)c2)C(=O)C1 | -26.1% (inactive) |  |
| CCOC(=O)C1=NOC(c2ccccc2)(c2ccccc2)C1 | -9.69% (inactive) |  |
| CCC(=O)OCc1ccccc1 | 20.9% (inactive) |  |
| COc1cc(C(=O)OC(COCCC(C)C)CN2CCOCC2)cc(OC)c1OC (stereo not drawn) | 10.3% [at 42.5 µM] (inactive) |  |
| CC12CCC(C(=O)C1=O)C2(C)C (stereo not drawn) | 13.2% (inactive) |  |
| NC(N)=NCCN1CCCCCCC1 | 36.3% [at 0.35 µM] (inactive) |  |
| Cc1ncc(COP(=O)(O)O)c(C=O)c1O | -0.758% [at 42.5 µM] (inactive) |  |
| CC(=O)Oc1cccc(C)c1 | 48.6% [at 42.5 µM] (inactive) |  |
| CN1[C@@H]2CC[C@H]1CC(OC(=O)C(O)c1ccccc1)C2 (stereo partly drawn) | 2.51% [at 42.5 µM] (inactive) |  |

| SMILES | activity change, negative = inhibition | Potency |
| --- | --- | --- |
| CC(N)C12CC3CC(CC(C3)C1)C2 (stereo not drawn) | -3.54% [at 42.5 µM] (inactive) |  |
| CCN(CC#N)c1cccc(C)c1 | 29.8% (inactive) |  |
| CC1=NN(c2cc(S(=O)(=O)O)ccc2Cl)C(=O)C1N=Nc1ccccc1 (stereo not drawn) | 89% (inactive) |  |
| CC(=O)c1ccccc1[N+](=O)[O-] | -28.5% (inactive) |  |
| C=CCCC(=O)O | 25.3% (inactive) |  |
| O=C(O)CC(C(=O)O)S(=O)(=O)O (stereo not drawn) | 0.483% (inactive) |  |
| CC(C)CCCO | -4.99% (inactive) |  |
| CC(COc1ccccc1)NN (stereo not drawn) | 27.1% [at 42.5 µM] (inactive) |  |
| Nc1ccn([C@@H]2O[C@H](CO)[C@@H](O)[C@@H]2O)c(=O)n1 |  | 8.63 µM (active) |
| CCNC(=O)[C@@H]1CCCN1C(=O)[C@H](CCCN=C(N)N)NC(=O)[C@H](CC(C)C)NC(=O)CNC(=O)[C@H](Cc1ccc(O)cc1)NC(=O)[C@H](CO)NC(=O)[C@H](Cc1c[nH]c2ccccc12)NC(=O)[C@H](Cc1cnc[nH]1)NC(=O)[C@@H]1CCC(=O)N1 ([pGlu]HWSYGLRP-NHEt) | 4.98% [at 42.5 µM] (inactive) |  |
| CCCCN(CCC(=O)OCC)C(C)=O | 0.454% (inactive) |  |
| CCCn1cc[n+](C)c1C | -3.31% (inactive) |  |
| Clc1cc(Cl)cc(Cl)c1 | 13.8% (inactive) |  |
| CCOC(=O)COc1cc(-n2ncc(C(F)(F)F)c(C)c2=O)c(F)cc1Cl | 0.257% (inactive) |  |
| CC(C)COC(=O)c1ccc(N)cc1 | 116% [at 42.5 µM] (inactive) |  |
| CC(=O)OCC(=O)[C@@]1(O)[C@H](C)C[C@H]2[C@@H]3CCC4=CC(=O)C=C[C@]4(C)[C@@]3(F)[C@@H](O)C[C@@]21C | 2.03% [at 42.5 µM] (inactive) |  |
| O=C(O)CCCC[P+](c1ccccc1)(c1ccccc1)c1ccccc1 | 45.2% [at 42.5 µM] (inactive) |  |
| CC1=CCC(O)(C(C)C)CC1 (stereo not drawn) | 3.43% (inactive) |  |
| [K+] | -0.0333% (inactive) |  |

Reference: PubChem BioAssay (Tox21)
